# KCNH2 3.1 inh – qHTS for Inhibitors of KCHN2 3.1: Mutant qHTS | 340,000 compounds, 0.95% hits | activity change, % (tested at about 1.8 µM) | Potassium voltage-gated channel subfamily H member 2, brain isoform KCNH2 3.1 (human) | U2OS KCNH2 3.1, thallium flux FluxOr; active compounds read low;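 active = maximum activity change below -70%; inconclusive = maximum activity change from -70% to -50%; inactive = maximum activity change above -50%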;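 also: thallium influx rate constant from kinetic fluorescence after stimulation buffer; % is scaled to controls: 0 for no effect and ±100 for the full control effect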
#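 Virally transduced U2OS (3.1 isoform, 4 h infection in dark at RT) → overnight 37 C → FluxOr + Red40 in HBSS/HEPES, 45 min → stimulation buffer, 2 min kinetic read → rate constant vs DMSO controls.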
# SW480 rerep – A quantitative high throughput screen for small molecules that induce DNA re-replication in SW480 colon adenocarcinoma cells | SW480 DNA re-replication, Hoechst DNA content imaging, 48 h | Potency, µM (top dose mostly 46.1 µM), for inactives: at the top dose re-replication activation, most hits filed as activators | 340,000 compounds, 1.8% hits | AID 624297, 2012; also: potency is read from the fitted curve at half-maximal effect; % of control where 0% means no effect; nearly all actives have a fitted effect of over 55% in size
#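 SW480 cells exposed to compounds for 48 hr at 37 C, 5% CO2, then Hoechst-stained 40 min. Nuclear DNA content imaged by fluorescence scanning (405 nm excitation, 500-530 nm emission); re-replication scored as increased high-intensity nuclei.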
# KB-3-1 tox – qHTS assay for MDR1-selective chemotherapeutics: Primary screen using the parental adenocarcinoma cell KB-3-1. Potency, µM (series often up to 46.1 µM), hits mostly cytotoxic. KB-3-1 viability, CellTiter-Glo ATP luminescence, 72 h. AID 1347075, 2019. 400,000 compounds, 1.4% hits; also: potency is read from the fitted curve at half-maximal effect; % is scaled to controls: 0 for no effect and ±100 for the full control effect; nearly all actives have a fitted effect of over 60% in size
#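 Parental KB-3-1 viability, qHTS format: 72 h compound exposure, 37 °C; CellTiter-Glo; media-only wells and DMSO plates as controls; concentration-effect fits on corrected data.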
# KB-V1 cytotox – qHTS assay for MDR1-selective chemotherapeutics: Primary screen using the drug-selected MDR subline cells KB-V1. 400,000 compounds, 3.4% hits. KB-V1 MDR cells viability, CellTiter-Glo, 72 h. AID 1347076, 2019. Potency, µM (doses to about 46.1 µM), actives largely listed as cytotoxic; also: potency is read from the fitted curve at half-maximal effect; % is scaled to controls: 0 for no effect and ±100 for the full control effect; nearly all actives have a fitted effect of over 60% in size
#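 In this primary screen, KB-V1 cells overexpressing P-gp are incubated with library compounds (lowest to highest concentration) for 72 h at 37 degrees C before a luminescent ATP viability read.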
# KCNH2 WT inh – qHTS for Inhibitors of KCHN2 3.1: Wildtype qHTS; AID 720551, 2013; U2OS, BacMam KCNH2, thallium flux FluxOr; active compounds read low; 340,000 compounds, 0.37% hits; Voltage-gated inwardly rectifying potassium channel KCNH2 (Homo sapiens), Q12809; activity change, % at 1.84 µM;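 active = maximum activity change below -70%; inconclusive = maximum activity change between -70% and -50%; inactive = maximum activity change above -50%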; also: % is scaled to controls: 0 for no effect and ±100 for the full control effect
#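 U2OS cells were transduced with wild-type KCNH2 virus (2.03 x 10^8 / mL) for 4 h at room temperature, then cultured overnight at 37 C. Thallium flux was read with FluxOr dye. Rate constants were normalized to DMSO controls.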
# MCF10A rereplic – A quantitative high throughput screen for small molecules that induce DNA re-replication in MCF 10a normal breast cells; Potency, µM (series often up to 46.1 µM), for inactives: at the highest dose activity, positive = re-replication, hits mostly activators; AID 624296, 2012; 350,000 compounds, 2.9% hits; MCF 10A DNA re-replication, Hoechst nuclear intensity, 48 h; also: potency is read from the fitted curve at half-maximal effect; % of control where 0% means no effect; nearly all actives have a fitted effect of over 50% in size
# * hit, by the source's call; i = inactive; ? = inconclusive; . = no result given. Sampled rows, rich in hits. Any-hit rate of the full collection: about 7.6%. Unless noted, calls follow the shape of the dose curve; as a rule, active = well fitted curve in the direction sought with a large enough effect; inconclusive = small, poorly fitted or top-dose-only effect, or another doubt; inactive = no such curve, though single readings can be large; an effect the other way counts as inactive or inconclusive.
SMILES,KCNH2 3.1 inh,SW480 rerep,KB-3-1 tox,KB-V1 cytotox,KCNH2 WT inh,MCF10A rereplic
O=[N+]([O-])c1ccc(S(=O)(=O)NN=Cc2ccc(Cl)c(Cl)c2)cc1,-14,-25%,i,?,2,3%
O=C(NCC(c1ccco1)N1CCc2ccccc21)C(=O)Nc1ccccc1F (stereo unspecified),-23,?,15µM*,16µM*,3,?
O=C(CSc1nc(-c2ccco2)cc(C(F)(F)F)n1)Nc1ccc2c(c1)OCO2,-13,-7%,?,18µM*,4,-2%
COc1cc(/C=N\NC(=O)c2sc(N)nc2C)cc(OC)c1OC,23,-5%,i,i,-13,21µM*
CCOc1ccc(-c2nc(CSCC(=O)NCc3ccc(Cl)cc3)c(C)o2)cc1,.,.,i,i,.,.
O=C(COc1ccc(Cl)cc1Cl)NNC(=S)Nc1ccc(F)cc1,-3,-1%,i,21µM*,0,15%
COc1cccc(-n2nnnc2S(C)(=O)=O)c1,-4,?,?,?,4,4.6µM*
O=C(O)c1ccc2noc(-c3ccccc3)c2c1,-3,0%,i,i,-3,15%
O=C(NCC(c1ccco1)N1CCc2ccccc21)C(=O)Nc1ccc(F)cc1F (stereo unspecified),-16,?,4.6µM*,4.1µM*,-3,4.1µM*
CCCCCCCCCCS(=O)(=O)N/N=C/c1ccccc1OC,4,-2%,i,i,-9,18µM*
CC1CCCC(C)N1CCCNC(=O)Cn1c(=O)c2cccn2c2cccnc21 (stereo unspecified),-14,-2%,i,i,-13,19%
CC(C)(C)NC(=O)CN(Cc1cccs1)C(=O)CN1C(=O)C(=O)c2ccccc21,-1,?,i,i,-18,2.1µM*
O=S(=O)(Nc1ccc2c(c1)nc1n2CCN(Cc2ccccc2)C1)c1ccccc1,-20,7%,?,2.6µM*,3,26%
O=C(CSc1ncccn1)NC1CCCC1,1,.,i,i,-11,.
Cc1cc(C)c2nc(N(Cc3cccnc3)C(=O)CCOc3ccccc3)sc2c1,.,.,i,i,.,.
CC(C)CNc1ncnc2nc[nH]c12,.,.,i,i,.,.
C=C1C(=O)[C@]23C[C@H]1CCC2[C@]1(C)CCC[C@@](C)(C(=O)O)C1C[C@@H]3O (stereo partly specified),.,.,8.2µM*,?,.,.
COC(=O)c1ccc(NC(=O)CCc2c(C)nc3c(c(C)nn3C(C)(C)C)c2C)cc1,.,.,i,i,.,.
CCc1nc2c(OCc3ccc(F)cc3)cccn2c1N(C)C(=O)CC(C)C,.,.,i,i,.,.
O=C(O)/C=C/c1ccc2c(-c3ccccc3)onc2c1,-12,-8%,i,i,-126*,-2%
COc1cc(NC(=O)c2cc(-c3ccc(Cl)c(Cl)c3)on2)cc(OC)c1OC,.,.,i,i,.,.
C[C@H](NC(N)=O)C(=O)N1CCN(S(=O)(=O)c2ccc3ccccc3c2)CC1,-32,4%,i,i,-3,-5%
CCn1c(NC(=O)C(C)C)c(-c2ccccc2)c(=O)c2ccccc21,6,-5%,i,i,5,1%
CN(Cc1c(F)cccc1Cl)C(=O)c1ccc2ccccc2n1,8,-8%,i,i,-4,0%
CCc1ccccc1NC(=O)Cn1nc(C(F)(F)F)c2c1CCCC2,.,.,i,i,.,.
SMILES,KCNH2 3.1 inh,SW480 rerep,KB-3-1 tox,KB-V1 cytotox,KCNH2 WT inh,MCF10A rereplic
COC(=O)Cn1c(=O)c2c(n(Cc3ccccc3)c1=O)N/C(=C/c1ccc(Br)cc1)C2=O,-1,?,?,?,0,4.6µM*
Cc1cccc(C)c1Cn1c(C)c(C(=O)NCc2ccc([N+](=O)[O-])cc2)sc1=O,.,.,?,2.6µM*,.,.
CCCCn1c(CN(C)Cc2ccccc2)nc2c1c(=O)n(C)c(=O)n2C,1,-10%,?,2.3µM*,7,15%
C=CCSc1cc(C)nc2c(-c3ccccc3)c(C)nn12,9,?,?,7.3µM*,-6,?
COc1ccccc1NS(=O)(=O)c1ccc(NC(=O)Cc2cccs2)cc1,6,-12%,i,21µM*,7,7%
CC(Sc1nnc(NC2CC2)s1)C(=O)Nc1ccc(N2CCOCC2)cc1 (stereo unspecified),1,-7%,i,i,-16,4%
COc1cccc(C(=O)Nc2ccc3nc(SCC(=O)N4CCc5ccccc54)sc3c2)c1,.,.,i,i,.,.
CC(=O)Nc1cccc(C(=O)Nc2ccccc2N2CCOCC2)c1,13,?,16µM*,15µM*,-2,?
CC(=O)C1=C(c2cccc([N+](=O)[O-])c2)N(C(C)=O)n2c(C)nnc2S1,1,?,15µM*,i,4,23µM*
C/C(=N\NC(=O)C1COc2ccccc2O1)c1ccc(N2CCOCC2)cc1 (stereo unspecified),-3,-3%,i,?,-13,9%
O=C(CCCN1C(=O)/C(=C\c2cccc(Br)c2)SC1=S)Nc1cccnc1,-16,26%,i,i,-2,8.2µM*
COc1ccc(Br)cc1C1=CC(=O)C[C@H](c2ccc(F)cc2)C1,20,.,i,16µM*,-2,.
CCCn1c(N)c(N(CCOC)C(=O)COC(=O)c2ccccc2NCCO)c(=O)[nH]c1=O,-192*,-1%,i,i,-6,0%
O=C(NNC(=O)c1cc(-c2ccc(Cl)cc2Cl)nc2ccccc12)Nc1ccccc1,17,?,?,23µM*,0,?
Cc1cc([N+](=O)[O-])ccc1NC(=O)C(C)N1CCN(c2ccccn2)CC1 (stereo unspecified),-15,-1%,i,21µM*,7,0%
Cc1cc(C)n(CCC(=O)Nc2ccc(-c3ccno3)cc2)n1,-1,-13%,i,i,11,-2%
O=C(Nc1cccnc1)c1cc2c(s1)-c1ccccc1OC2,-13,14%,i,i,18,0%
C[C@H]1CN([C@@H](C)CO)C(=O)c2cc(Br)cnc2O[C@@H]1CN(C)C(=O)CN(C)C,3,.,i,i,-9,.
Cc1ccc(Cl)cc1-n1ncc2c(Nc3cccc(C)c3C)ncnc21,.,.,i,?,.,.
CCOCCCNC1=C(Cl)C(=O)c2ccccc2C1=O,8,?,?,i,8,?
COc1cccc(NC(=O)CN2C(=O)NC(Cc3c[nH]c4ccccc34)C2=O)c1 (stereo unspecified),35,-6%,i,i,2,8%

# Assay outcomes: PubChem BioAssay, National Center for Advancing Translational Sciences (NCATS)
